Measured values taken from PubChem BioAssay (NCATS).
Inconclusive results are not listed. Activity calls are given as the source filed them. The call rests on the fitted dose curve; in most records, active means well fitted inhibition curve with a large enough effect; inconclusive means small, poorly fitted or top-dose-only effect; inactive means flat fitted curve, though single readings scatter.

Tests used:
Test in all cases: qHTS profiling for inhibitors of Plasmodium falciparum proliferation (AID 504749); further: nearly all actives have a fitted effect of over 60% in size
Conditions in all cases: P. falciparum in erythrocytes, SYBR Green DNA, 72 h; series mostly up to 28.7 µM
[1] = system: CP262
Summary of the method: (§1)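 Fluorescence of SYBR Green-bound parasite DNA, read at 485/535 nm, served as the growth measure. Infected erythrocytes were cultured with compound 72 h; artemisinin (0.29 uM) and DMSO wells defined the normalization range.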

[2] = system: CP265
Summary of the method: as §1

[3] = system: CP266
Summary of the method: as §1

[4] = system: CP268
Summary of the method: as §1

[5] = system: CP269
Summary of the method: as §1

[6] = system: CP286
Summary of the method: as §1

[7] = system: CP291
Summary of the method: as §1

[8] = system: CP297
Summary of the method: as §1

[9] = system: CP305
Summary of the method: as §1

[10] = system: CP315
Summary of the method: as §1

Measured: Potency
Potency means the concentration at half of the fitted maximal effect.

O=C1c2ccccc2S(=O)(=O)N1CCCCN1CCN(c2ncccn2)CC1
inactive: all assays above

CCc1cccc(CC)c1NC(=O)CN(CC(=O)O)CC(=O)O
inactive: all assays above

O=C(O)Cc1ccc(CCNS(=O)(=O)c2ccc(Cl)cc2)cc1
inactive: all assays above

CC(=O)NCc1c(I)c(NC(C)=O)c(I)c(C(=O)O)c1I
inactive: all assays above

Cc1ccccc1N=Nc1ccc(N=Nc2c(O)ccc3ccccc23)c(C)c1
inactive: all assays above

CNc1c2c(nn1C)CCCC2
inactive: all assays above

C[C@@H]1CCC[C@H](C)N1
inactive: all assays above

N[C@@H](Cc1ccc(O)cc1)C(=O)O
inactive: all assays above

Cn1c(=O)c2c(ncn2CCO)n(C)c1=O
inactive: all assays above

O[C@@H]1CO[C@H]2[C@@H]1OC[C@@H]2O
inactive: all assays above

CC(=O)SC[C@@H](Cc1ccccc1)C(=O)NCC(=O)OCc1ccccc1
inactive: all assays above

O=C(O)Cn1c(C(=O)Nc2nc(-c3ccccc3Cl)cs2)cc2ccccc21
inactive: all assays above

CCCNC(C)(C)COC(=O)c1ccccc1
inactive: all assays above

Cc1cc(NC(=O)C2=C(O)c3ccccc3S(=O)(=O)N2C)no1
inactive: all assays above

C[C@@H](N)C(=O)O
inactive: all assays above

Cc1c(C(=O)NCCO)[n+](=O)c2ccccc2n1[O-]
inactive: all assays above

CN1CCN(C(=O)C2CCCCC2)CC1
inactive: all assays above

O=C1CC[C@@H](C(=O)O)N1
inactive: all assays above

O=C(O)Cc1cn(-c2ccccc2)nc1-c1ccc(Cl)cc1
inactive: all assays above

O=c1[nH]c2cc(C(F)(F)F)c(N3CCOCC3)cc2n(CP(=O)(O)O)c1=O
inactive: all assays above

CC(=O)Oc1cccc(O)c1
inactive: all assays above

CC(=O)Nc1cccc(O)c1
inactive: all assays above

O=C(O)CNC(=O)c1ccccc1I
inactive: all assays above

O=C(NCN1CCOCC1)c1cnccn1
inactive: all assays above

Cc1ccc(S(=O)(=O)NC(=O)NC2CCCCC2)cc1
inactive: all assays above

Cc1cc(=O)[nH]c(=S)[nH]1
inactive: all assays above

Cc1ccc(S(=O)(=O)NC(=O)NC2CCCCCCC2)cc1
inactive: all assays above

COc1ccc(C(=O)N2CCN(CC(=O)N3CCOCC3)CC2)cc1
inactive: all assays above

CCCCCCCC(=O)OCC(O)CO (stereo not given)
inactive: all assays above

CCCCCC(C)N (stereo not given)
active: [6] 8.91 µM
inactive: all other assays above

COC(=O)c1cccnc1
inactive: all assays above

NNc1nnc(NN)c2ccccc12
inactive: all assays above

CC(=O)OCC(COC(C)=O)OC(C)=O
inactive: all assays above

CC(=O)Nc1ccc(OCCOCCOc2ccc(NC(C)=O)cc2)cc1
inactive: all assays above

Cc1ccc(C(C)C)c(O)c1
inactive: all assays above

CCOC(N)=O
inactive: all assays above

CCCCCCCCCCCCCCCCC(C(=O)O)C(O)(CC(=O)O)C(=O)O (stereo not given)
inactive: all assays above

CC(=O)N[C@@H](Cc1ccc(O)cc1)C(=O)O
inactive: all assays above

COc1cc(C(=O)NCCCCCC(=O)O)cc(OC)c1OC
inactive: all assays above

COc1ccccc1Oc1c(NS(=O)(=O)c2ccc(C(C)(C)C)cc2)nc(-c2ncccn2)nc1OCCO
inactive: all assays above

CC(C)C[C@@H](N)C(=O)O
inactive: all assays above

Cc1c(I)c(=O)n(-c2ccccc2)n1C
inactive: all assays above

O=C(O)COC(=O)Cc1ccccc1Nc1c(Cl)cccc1Cl
inactive: all assays above

CC(C)=CCC/C(C)=C/CO
inactive: all assays above

Nc1ccc(C(=O)Oc2ccccc2)c(O)c1
inactive: all assays above

CC(=O)Nc1ccccc1
inactive: all assays above

NC(=O)NS(=O)(=O)c1ccc(N)cc1
inactive: all assays above

O=C(O)c1ccccc1OP(=O)(O)O
inactive: all assays above

CCCCC1(COC(=O)CCC(=O)O)C(=O)N(c2ccccc2)N(c2ccccc2)C1=O
inactive: all assays above

Cc1cc(C)nc(NS(=O)(=O)c2ccc(N)cc2)n1
inactive: all assays above
